Most compounds without a hit are left out; they make up all but 5.8% or so of the library.
TRPV1 ag: human TRPV1 agonism. Q8NER1. 320,000 tested, 0.19% active. activation, % at 8.33 µM. TRPV1-expressing cells, Fluo-8 calcium influx, agonist mode. AID 540275; in the data active = activation above about 80%; inconclusive = between about 30% and that limit; also: 0% is about no effect
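Fluo-8 calcium influx in TRPV1-expressing cells, kinetic read (ex 480/em 520 nm). Compound added and read 3 min for agonist activity, followed by capsaicin at EC20 final and 2 min further read for enhancement.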
VP16 counter: Gal4-VP16 reporter inhibition counter-screen; Drosophila S2 Gal4-VP16 UAS-luciferase, luminescence, 20 h; Potency, µM (highest dose often 53.6 µM), for inactives: at the highest dose activity, negative = inhibition, actives largely listed as inhibitors; 310,000 tested, 3.5% active;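 also: Gal4-VP16 expression switched on by copper sulfate through the metallothionein promoter; potency is read from the fitted curve at half-maximal effect; % is scaled to controls: 0 for no effect and ±100 for the full control effect; nearly all actives have a fitted effect of over 50% in size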
RORg inh: inhibitors of mouse ROR gamma transcriptional activity. P51450. Drosophila S2 Gal4-RORgamma UAS-luciferase reporter, 20 h. Potency, µM (top dose mostly 53.6 µM), inactives show at the highest dose activity change, negative = inhibition, usual class: inhibitors. 310,000 tested, 5.4% active. AID 2551; also: potency is read from the fitted curve at half-maximal effect; % is scaled to controls: 0 for no effect and ±100 for the full control effect; nearly all actives have a fitted effect of over 60% in size
Target sequence (P51450 whole entry, looked up, the tested form may be a part): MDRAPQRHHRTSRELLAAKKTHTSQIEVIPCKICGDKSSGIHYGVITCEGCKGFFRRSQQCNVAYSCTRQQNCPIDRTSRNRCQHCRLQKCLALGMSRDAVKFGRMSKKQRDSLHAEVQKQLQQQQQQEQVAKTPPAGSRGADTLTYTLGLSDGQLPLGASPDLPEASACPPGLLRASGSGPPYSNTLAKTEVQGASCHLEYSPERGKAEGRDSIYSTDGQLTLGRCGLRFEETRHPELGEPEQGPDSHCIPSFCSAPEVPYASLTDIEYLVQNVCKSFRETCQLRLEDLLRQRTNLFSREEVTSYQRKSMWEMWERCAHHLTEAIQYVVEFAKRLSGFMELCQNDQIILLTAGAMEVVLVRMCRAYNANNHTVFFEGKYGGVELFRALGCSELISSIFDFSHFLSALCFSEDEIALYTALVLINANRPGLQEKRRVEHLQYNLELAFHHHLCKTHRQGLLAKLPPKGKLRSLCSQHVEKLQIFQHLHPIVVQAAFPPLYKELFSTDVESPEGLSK
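Luminescence from a UAS-regulated Photinus luciferase reporter in stably transfected Drosophila Schneider cells is measured; decreased signal marks ROR gamma inhibition. Fusion expression is induced by 700 uM copper sulfate for 20 hr.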
TRPV1 potentiator: potentiators of human vanilloid receptor 1 (TRPV1); potentiation, % at 8.33 µM; Q8NER1; 320,000 tested, 0.02% active; TRPV1-expressing cells, Fluo-8 calcium influx, capsaicin EC20 potentiation; in the data active = potentiation above about 80%; inconclusive = between about 30% and that limit; also: 0% is about no effect
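Fluo-8 calcium influx in TRPV1-expressing cells, kinetic read (ex 480/em 520 nm). Compound added and read 3 min for agonist activity, followed by capsaicin at EC20 final and 2 min further read for enhancement.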
uPA generation: blocks generation of uPA at the cell surface. AID 540303. cell surface uPA generation assay, qHTS. 330,000 tested, 0.31% active. Potency, µM (highest dose often 38.3 µM), for inactives: at the highest dose activity change, negative = inhibition, usual class: inhibitors; active = well fitted inhibition curve with a large enough effect; inconclusive = small, poorly fitted or top-dose-only effect; inactive = no such curve, though single readings can be large or run the other way; tested in mouse RAW 264.7 cells; also: potency is read from the fitted curve at half-maximal effect; % is scaled to controls: 0 for no effect and ±100 for the full control effect; nearly all actives have a fitted effect of over 55% in size
Active calls of the source: *; ? = inconclusive; . = no result given; [ ] = remark or other dose. Unless noted, calls follow the shape of the dose curve; as a rule, active = well fitted curve in the direction sought with a large enough effect; inconclusive = small, poorly fitted or top-dose-only effect, or another doubt; inactive = no such curve, though single readings can be large; an effect the other way counts as inactive or inconclusive.

SMILES | TRPV1 ag | VP16 counter | RORg inh | TRPV1 potentiator | uPA generation
CCNc1ncc2nc(-c3ccc(F)cc3)c(=O)n(CCC#N)c2n1 | . | 15% | -3% | . | .
Cc1ccc(S(=O)(=O)Cc2ccc(C(=O)N3CCN(c4cccc(C)c4C)CC3)o2)cc1 | 0 | 3% | 14% | 20 | 0.89µM*
CN(CC1CCCO1)S(=O)(=O)c1ccc(C(=O)Nc2ccc(S(N)(=O)=O)cc2)cc1 (configuration not stated) | 0 | 1% | 31% | -12 | 5%
Cc1nnn(-c2nonc2N)c1C(=O)N/N=C/c1cccc2ccccc12 | -7 | 13µM* | -116% | 20 | 1%
Cc1ccccc1C(=O)Nc1nnc(SC(C)C)s1 | 21 | 0% | 2.5µM* | -10 | -12%
Nn1c(SCC(=O)NCC2CCCO2)nnc1-c1cc(Cl)ccc1Cl (configuration not stated) | -6 | . | . | -2 | -1%
CCC(NC(=S)NC1CCCCC1)c1ccc(C(C)C)cc1 (configuration not stated) | ? | 2.5µM* | 1.8µM* | -3 | .
Cc1ccc(Oc2nc(CN3CCOCC3)nc3sc4c(c23)CCC(C)C4)cc1 (configuration not stated) | ? | ? | ? | -5 | -2%
Cc1nn(-c2ccccc2)c(C)c1C(=O)OCC(=O)Nc1ccccc1F | 1 | . | . | 14 | 10µM*
Cc1cc(Cl)ccc1OC(C)C(=O)Nc1ccc([N+](=O)[O-])cn1 (configuration not stated) | 7 | -18% | ? | 4 | 4%
Cc1cnc(C(=O)N2CCCC(N3CCN(c4cccc(C(F)(F)F)c4)CC3)C2)cn1 (configuration not stated) | -6 | -2% | 43% | -1 | -5%
COc1ccc(C2CC(=O)N3CN(c4ccc(C)c(Cl)c4)CSC3=C2C#N)cc1OC (configuration not stated) | -1 | 22% | -18% | ? | 7.1µM*
CCOc1ccc(NC(=O)CN(C)C(=O)c2ccc(=O)[nH]c2)cc1OCC | -2 | 15% | 11µM* | 12 | 10%
Clc1ccc(OCCSCc2nc3ccccc3[nH]2)cc1 | -4 | 5µM* | 5µM* | 0 | 6%
S=C(Nc1ccccc1Cl)N(Cc1ccccc1)Cc1ccccn1 | -9 | -5%[10 µM] | 24% | 132* | -2%
CC(C)(C)NC(=S)Nc1ccc(Br)cc1 | 2 | -84% | 2µM* | 18 | -1%
Cc1ccccc1N(C(=O)Cn1nnc(-c2ccc(F)cc2)n1)C(C(=O)NC(C)(C)C)c1ccncc1 (configuration not stated) | 23 | -12% | 17% | -21 | 2%
CC1(C)CC(NC(=O)c2ccc(-c3ccc([N+](=O)[O-])cc3)o2)CC(C)(C)N1 | -5 | -4% | 2% | 8 | -4%
COc1ccc(/C=C/c2c([N+](=O)[O-])c(=O)n(C)c(=O)n2C)cc1OC | 2 | 7% | 8% | -5 | 2%
CC(=O)NC(=S)Nc1cccc2ccc(C)nc12 | 0 | 13µM* | 2.8µM* | 4 | 10%
CC1CCCN(C(=O)CN2C(=O)CSc3ccc(S(=O)(=O)N4CCOCC4)cc32)C1 (configuration not stated) | 4 | 1% | -7% | -2 | -10%
CCCC[C@@H]1CCCO[C@@](C(=O)NCc2ccc(C)o2)(C(F)(F)F)C1 | . | 5% | -7% | . | 3%
O=C(Nc1cccc([N+](=O)[O-])c1)C1CCN(C(=O)Cc2ccccc2)CC1 | 28 | 0% | ? | -21 | 11%
CSc1nnc(NC(=O)c2nc(S(=O)(=O)Cc3ccccc3F)ncc2Cl)s1 | -2 | 10µM* | 16µM* | -2 | -3%
Cc1ccnc(NC(=O)c2cc3ccccc3oc2=O)c1 | 3 | -27% | -36% | -15 | -1%
SMILES | TRPV1 ag | VP16 counter | RORg inh | TRPV1 potentiator | uPA generation
Cc1cc(C(C)(C)C)ccc1OCCN(C)C | 0 | -2% | -23% | 13 | 5%
O=C1CCc2cc(S(=O)(=O)N3CCC(C(=O)NCc4ccccn4)CC3)ccc2N1 | 0 | ? | 13µM* | -6 | .
O=C(Nc1ccc(-c2nc3ccccc3o2)c(O)c1)c1cc(-n2cnnc2)ccc1Cl | -2 | ? | 8.9µM* | 25 | 0%
CC(=O)c1cccc(OCCCOc2cccc3cccnc23)c1 | 1 | -1% | 19% | 24 | 1%
CCOC(=O)OCC1OC(c2ccccc2)C=CC1Oc1cccc(N(C)C)c1 (configuration not stated) | . | 7%[10 µM] | 17%[10 µM] | . | .
O=C(NC(=S)NCCC1=CCCCC1)c1cccnc1 | ? | ? | 4µM* | -6 | 1%
O=C(Nc1ccncc1)Nc1cccc(Cl)c1Cl | ? | -16% | -3% | -9 | -5%
O=C(CN1CCOCC1)NNc1nc(-c2ccccc2)c2cc(Br)ccc2n1 | 22 | -12%[10 µM] | 8.9µM* | -24 | -13%
Nc1ccc(Br)cc1C(=O)O | 2 | 1.4µM* | 2.8µM* | 4 | 4%
N#Cc1ccc(C(=O)OCC(=O)Nc2cccc(S(=O)(=O)NC3=NCCC3)c2)cc1 | . | . | . | . | 6%
CCNC(=S)N/N=C/c1cn(Cc2ccc(F)cc2)c2ccccc12 | -1 | 1.8µM* | 1.1µM* | -1 | 0%
COC(=O)c1ccc(CNC(=O)COC(=O)CCC2CCCC2)cc1 | 84* | -7% | 15%[10 µM] | -27 | 4%
CCOC(=O)N/N=C\c1ccccc1OC/C=C/c1ccccc1 | -5 | 11% | ? | 7 | -22%
CCc1ccccc1N(C)S(=O)(=O)c1ccc(-c2cc(C)no2)s1 | ? | ? | -43% | 14 | ?
N#CC1=C(N)NC(=S)C(C(N)=O)C1c1ccc([N+](=O)[O-])cc1 (configuration not stated) | 0 | 13µM* | ? | 4 | 7%
O=C(CSc1nnc(CCc2ccccc2)n1-c1ccc(Cl)cc1)c1ccccc1 | 25 | ? | 11µM* | -13 | -1%
Cc1cc(Nc2ccc(Br)cc2)nc(-c2ccccc2O)n1 | 0 | -15% | ? | 18 | 26%
Cc1ccc(C)c(Nc2nc3ccccc3[nH]2)c1 | . | . | . | . | -3%
O=C(Nc1cccc(Cl)c1N1CCCC1)c1cccc(-c2cc3ccccc3oc2=O)c1 | 2 | 16% | 35% | -1 | 12%
Cc1ccc2c(c1)cc1c(=O)n(CC(=O)N3CCCC3)nc(C)n12 | 0 | 7% | 2% | 2 | -1%
Cc1ccc(Nc2nc(N/N=C\c3ccc4c(c3)OCO4)nc(N3CCOCC3)n2)cc1 | ? | -18% | 8.9µM* | 6 | -4%
Cc1ccc(Nc2c([N+](=O)[O-])ccc3c2=NC2(CCCCC2)N=3)cc1 | 26 | -16% | 7.9µM* | -12 | 2%
Cc1sc(NC(=O)CN2CCCC2)nc1-c1ccc2c(c1)CCN2C(=O)c1cccc(F)c1 | 0 | ? | 11µM* | 6 | -11%
O=C(CCCN1C(=O)/C(=C/c2ccccc2)SC1=S)Nc1ccccc1O | 8 | ? | 4.5µM* | -8 | 3%
CC(c1ccccc1)n1cc(C(=O)NCc2ccncc2)nn1 (configuration not stated) | 23 | -10% | -8% | -20 | 2%
CCOC(=O)c1nnc(-c2ccccc2)nc1Oc1ccc(Cl)cc1 | 13 | 10µM* | 20µM* | -2 | -7%
CCN1CSC(=S)N(Cc2ccc(OC)cc2)C1 | 22 | 13µM* | 14µM* | -4 | ?

Screening results as filed in PubChem.
